Results taken from PubChem BioAssay (EPA / NIEHS).
Activity calls are given as the source filed them. The calls were made as follows: active = hit-call score of the fitted dose curve at least 0.9, where 1 is the maximum; inactive = score below 0.9.

Assay: CCTE_Mundy_HCI_Cortical_Synap_Neur_Matur_NeuriteSpotCountPerNeuron: CCTE's Synaptogenesis and Neurite Maturation Assay in rat cortical cells for Neurite Spot Count per Neuron Count, Mundy Lab (AID 2284215)
How it was run: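 Rat primary cortical cells received AraC at DIV 5, then chemicals with a media change at DIV 7, and were fixed at DIV 12. Synaptophysin puncta on MAP2-stained neurites per neuron were counted by high-content imaging, fitted relative to DMSO.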

| Structure (SMILES) | AC50 | outcome |
| --- | --- | --- |
| C[n+]1ccc(-c2cc[n+](C)cc2)cc1 | 0.989 µM (active) |  |
| CCOP(=S)(OCC)SCS(=O)C(C)(C)C (stereo not given) |  | inactive |
| O=C(O)CNCP(=O)(O)O |  | inactive |
| C#CCN(C)[C@H](C)Cc1ccccc1 |  | inactive |
| Cn1nc(C(F)(F)F)c(CS(=O)(=O)C2=NOC(C)(C)C2)c1OC(F)F | 9.92 µM (active) |  |
| CC1(C)C(C=C(Cl)c2ccc(Cl)cc2)C1C(=O)OC(C#N)c1ccc(F)c(Oc2ccccc2)c1 (stereo not given) | 72 µM (active) |  |
| CCOP(=O)(Oc1cnc(C(C)(C)C)nc1)OC(C)C (stereo not given) |  | inactive |
| CC1(C)[C@H](C=C(Cl)Cl)[C@H]1C(=O)OCc1c(F)c(F)cc(F)c1F | 9.68 µM (active) |  |
| CC(=O)[O-].CC(=O)[O-].O.O.O.[Pb+2] |  | inactive |
| CC1(C)C(C=C(Cl)Cl)C1C(=O)O[C@H](C#N)c1cccc(Oc2ccccc2)c1 (stereo not given in full) | 10.8 µM (active) |  |
| CCOP(=O)(OCC)OC(Cl)C(Cl)(Cl)Cl (stereo not given) |  | inactive |
| CCOP(=O)(OCC)SCSC(C)(C)C |  | inactive |
| CC1(C)[C@@H](C=C(Cl)Cl)[C@@H]1C(=O)O[C@@H](C#N)c1ccc(F)c(Oc2ccccc2)c1 |  | inactive |
| COP(=O)(OC)SCN1C(=O)c2ccccc2C1=O |  | inactive |
| CC(=O)[O-].[Tl+] | 24.4 µM (active) |  |
